system: Madurella mycetomatis MM55; experiment: growth relative to untreated control; higher = less inhibition, active = 20 or less; details: 25 µM
Description: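 Hyphal fragments of M. mycetomatis MM55 or F. senegalensis CBS197.79 in RPMI 1640/MOPS were exposed to each MMV COVID Box or Global Health Priority Box compound at 100 or 25 µM for 7 days at 37 °C. Viability was read with MTS (490 nm, M. mycetomatis) or resazurin (600 nm, F. senegalensis), background-corrected with a medium-only control and expressed as % growth relative to the untreated growth control. Inhibition of more than 80% was taken as growth inhibition.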

Question: Which growth does the source give for `O=C(NC(=O)c1c(F)cccc1F)Nc1ccc(Cl)cc1` here?
Answer: 99.6% (inactive)

Question: With `N#CCNC(=O)c1cnccc1C(F)(F)F` as the compound, how does the growth read?
Answer: 109% (inactive)

Question: `CNCCn1c(Nc2cc(Cl)cc(C(F)(F)F)c2)nc2cnc(NC3CC(F)(F)C3)cc21` was tested. Which growth did it give?
Answer: 22.2% (inactive)

Question: Which growth does the source give for `ClC1=C(Cl)[C@@]2(Cl)[C@H]3C[C@@H](Cl)[C@H](Cl)[C@H]3[C@@]1(Cl)C2(Cl)Cl` here?
Answer: 104% (inactive)

Question: For `CCOCn1c(-c2ccc(Cl)cc2)c(C#N)c(Br)c1C(F)(F)F`, which growth is on record?
Answer: 30.1% (inactive)

Question: Which growth does the source give for `CC1(C)CNC(=NN=C(C=Cc2ccc(C(F)(F)F)cc2)C=Cc2ccc(C(F)(F)F)cc2)NC1` here?
Answer: 104% (inactive)

Question: `CCN(Cc1ccc(Cl)nc1)/C(=C/[N+](=O)[O-])NC` was tested. Which growth did it give?
Answer: 86.9% (inactive)

Question: `CC(C)(C#N)NC(=O)c1cc(Cl)cc(Cl)c1NC(=O)c1cc(Cl)nn1-c1ncccc1Cl` was tested. Which growth did it give?
Answer: 104% (inactive)

Question: Which growth does the source give for `CN/C(=N/CC1CCOC1)N[N+](=O)[O-]` (stereo not given) here?
Answer: 90.9% (inactive)

Question: How did the growth turn out when `CN(C)[C@@H]1C(=O)C(C(N)=O)=C(O)[C@@]2(O)C(O)=C3C(=O)c4c(O)cccc4[C@@](C)(O)[C@H]3C[C@@H]12` was run?
Answer: 102% (inactive)

Question: For `Clc1ccc(C(OCCN2CCCCC2)c2ccccc2)cc1` (stereo not given), which growth is on record?
Answer: 120% (inactive)

Question: Which growth does the source give for `N#Cc1nn(-c2c(Cl)cc(C(F)(F)F)cc2Cl)c(NCc2ccccn2)c1SC(F)F` here?
Answer: 47.2% (inactive)

Question: How did the growth turn out when `FC(F)(F)c1cc(Cl)cc(Nc2nc3cnc(OC4CCC4)cc3n2[C@@H]2CCNC2)c1` was run?
Answer: 79.6% (inactive)

Question: Which growth does the source give for `COP(=S)(OC)Oc1nc(Cl)c(Cl)cc1Cl` here?
Answer: 88.5% (inactive)

Question: `CNC(=O)c1cc(C#N)cc(C)c1NC(=O)c1cc(Br)nn1-c1ncccc1Cl` was tested. Which growth did it give?
Answer: 69.7% (inactive)

Question: `Cc1sc2c(c1C)C(c1ccc(Cl)cc1)=N[C@@H](CC(=O)OC(C)(C)C)c1nnc(C)n1-2` was tested. Which growth did it give?
Answer: 97.1% (inactive)

Question: `Cc1nc(N(C)C)nc(OC(=O)N(C)C)c1C` was tested. Which growth did it give?
Answer: 109% (inactive)

Question: With `COC(C)(C)CCCC(C)C/C=C/C(C)=C/C(=O)OC(C)C` (stereo not given) as the compound, how does the growth read?
Answer: 47.7% (inactive)

Question: How did the growth turn out when `CC(C)=CC1C(C(=O)OCN2C(=O)C3=C(CCCC3)C2=O)C1(C)C` (stereo not given) was run?
Answer: 85.9% (inactive)

Question: With `Clc1cc(Cl)cc(Nc2nc3cnc(NC4CCCC4)cc3n2C2CCNC2)c1` (stereo not given) as the compound, how does the growth read?
Answer: 7.86% (active)

same assay, conditions: 100 µM

Question: Which growth does the source give for `O=C(NC(=O)c1c(F)cccc1F)Nc1ccc(Cl)cc1` here?
Answer: 81% (inactive)

Question: For `N#CCNC(=O)c1cnccc1C(F)(F)F`, which growth is on record?
Answer: 142% (inactive)

Question: Which growth does the source give for `CNCCn1c(Nc2cc(Cl)cc(C(F)(F)F)c2)nc2cnc(NC3CC(F)(F)C3)cc21` here?
Answer: 6.62% (active)

Question: How did the growth turn out when `ClC1=C(Cl)[C@@]2(Cl)[C@H]3C[C@@H](Cl)[C@H](Cl)[C@H]3[C@@]1(Cl)C2(Cl)Cl` was run?
Answer: 130% (inactive)

Question: For `CCOCn1c(-c2ccc(Cl)cc2)c(C#N)c(Br)c1C(F)(F)F`, which growth is on record?
Answer: 6.93% (active)

Question: With `CC1(C)CNC(=NN=C(C=Cc2ccc(C(F)(F)F)cc2)C=Cc2ccc(C(F)(F)F)cc2)NC1` as the compound, how does the growth read?
Answer: 106% (inactive)

Question: For `CCN(Cc1ccc(Cl)nc1)/C(=C/[N+](=O)[O-])NC`, which growth is on record?
Answer: 132% (inactive)

Question: With `CC(C)(C#N)NC(=O)c1cc(Cl)cc(Cl)c1NC(=O)c1cc(Cl)nn1-c1ncccc1Cl` as the compound, how does the growth read?
Answer: 116% (inactive)

Question: `CN/C(=N/CC1CCOC1)N[N+](=O)[O-]` (stereo not given) was tested. Which growth did it give?
Answer: 125% (inactive)

Question: For `CN(C)[C@@H]1C(=O)C(C(N)=O)=C(O)[C@@]2(O)C(O)=C3C(=O)c4c(O)cccc4[C@@](C)(O)[C@H]3C[C@@H]12`, which growth is on record?
Answer: 82.5% (inactive)

Question: How did the growth turn out when `Clc1ccc(C(OCCN2CCCCC2)c2ccccc2)cc1` (stereo not given) was run?
Answer: 4.6% (active)

Question: `N#Cc1nn(-c2c(Cl)cc(C(F)(F)F)cc2Cl)c(NCc2ccccn2)c1SC(F)F` was tested. Which growth did it give?
Answer: 131% (inactive)

Question: Which growth does the source give for `FC(F)(F)c1cc(Cl)cc(Nc2nc3cnc(OC4CCC4)cc3n2[C@@H]2CCNC2)c1` here?
Answer: 64% (inactive)

Question: Which growth does the source give for `COP(=S)(OC)Oc1nc(Cl)c(Cl)cc1Cl` here?
Answer: 106% (inactive)

Question: How did the growth turn out when `CNC(=O)c1cc(C#N)cc(C)c1NC(=O)c1cc(Br)nn1-c1ncccc1Cl` was run?
Answer: 55.9% (inactive)

Question: For `Cc1sc2c(c1C)C(c1ccc(Cl)cc1)=N[C@@H](CC(=O)OC(C)(C)C)c1nnc(C)n1-2`, which growth is on record?
Answer: 4.14% (active)

Question: How did the growth turn out when `Cc1nc(N(C)C)nc(OC(=O)N(C)C)c1C` was run?
Answer: 137% (inactive)

Question: For `COC(C)(C)CCCC(C)C/C=C/C(C)=C/C(=O)OC(C)C` (stereo not given), which growth is on record?
Answer: 105% (inactive)

Question: How did the growth turn out when `CC(C)=CC1C(C(=O)OCN2C(=O)C3=C(CCCC3)C2=O)C1(C)C` (stereo not given) was run?
Answer: 127% (inactive)

Question: Which growth does the source give for `Clc1cc(Cl)cc(Nc2nc3cnc(NC4CCCC4)cc3n2C2CCNC2)c1` (stereo not given) here?
Answer: 6.79% (active)
